Laboratory results taken from PubChem BioAssay (NCI).
“And” between values parts separate entries of the source, which are not always exact repeats. Equal entries are not always repeated. The panel holds about 83,000 compounds, 20% with a hit somewhere; the sample as a whole holds those more often.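 Method: cells in 96-well plates; compound added at one concentration; 48 h incubation; percent growth measured; values under 10 scored active.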 The source made the active and inactive calls.

Legend:
Experiment in all cases: NCI-60 one-dose screen, 48 h (100 = growth as untreated, 0 = no growth, -100 = all killed)
Conditions in all cases: 10 µM unless noted
SK-MEL-2 melanoma = test system: SK-MEL-2 melanoma
EKVX NSCLC = test system: EKVX NSCLC
SN12C renal = test system: SN12C renal
UO-31 renal = test system: UO-31 renal
ACHN renal = test system: ACHN renal
CAKI-1 renal = test system: CAKI-1 renal
A498 renal = test system: A498 renal
CCRF-CEM leukemia = test system: CCRF-CEM leukemia
MOLT-4 leukemia = test system: MOLT-4 leukemia
TK-10 renal = test system: TK-10 renal

Measured: growth

Cn1cc(-c2cc(N)n3nc(-c4c[nH]c5ccccc45)cc3n2)c2cc(Cl)ccc21
active: SK-MEL-2 melanoma -64.6% | EKVX NSCLC -77% | SN12C renal -81.2% | UO-31 renal -80.1% | ACHN renal -75.6% | CAKI-1 renal -63.6% | A498 renal -59.1% | CCRF-CEM leukemia -16.2% | MOLT-4 leukemia 6.43%

O=c1ccc(Cn2c(C(F)(F)F)cc3c(Cl)ncnc32)c[nH]1
inactive: EKVX NSCLC 95.4% | SN12C renal 47.9% | CAKI-1 renal 78.1% | A498 renal 136% | CCRF-CEM leukemia 11.8%
active: SK-MEL-2 melanoma -86.2% | UO-31 renal -88.4% | ACHN renal -54.5% | MOLT-4 leukemia -26.6%

CC(=O)c1ccc2c(N)c(C(=O)Nc3ccc(C(F)(F)F)cc3)sc2n1
inactive: SK-MEL-2 melanoma 67.7% | EKVX NSCLC 40.7% | SN12C renal 73% | UO-31 renal 73.8% | ACHN renal 66.2% | CAKI-1 renal 56.9% | A498 renal 126% | CCRF-CEM leukemia 60.9% | MOLT-4 leukemia 32.7%

CCOc1ccc(-c2cc(-c3cc(C(C)C)c(O)cc3C)nn2-c2ccc(S(N)(=O)=O)cc2)cc1
inactive: SK-MEL-2 melanoma 54.5% | EKVX NSCLC 30.9% | SN12C renal 30.6% | UO-31 renal 48.6% | ACHN renal 54.1% | CAKI-1 renal 58.7% | A498 renal 98.3% | CCRF-CEM leukemia 11.3% | MOLT-4 leukemia 11.6%

COc1ccc([C@H]2C(C(=O)c3ccc(Cl)cc3)C3(N[C@@H]2c2ccccc2)C(=O)Nc2ccccc23)cc1 (stereo partly drawn)
inactive: EKVX NSCLC 21.6% | UO-31 renal 13.2% | ACHN renal 11.2% | CAKI-1 renal 14% | A498 renal 40.2% | CCRF-CEM leukemia 45.8% | MOLT-4 leukemia 18.9%
active: SK-MEL-2 melanoma -29.6% | SN12C renal 6.41%

COc1ccc(/C=C/c2nc3ccccc3c(=O)n2CC(=O)Nc2ccccc2)cc1
inactive: SK-MEL-2 melanoma 81.2% | EKVX NSCLC 63.1% | CAKI-1 renal 35.1% | CCRF-CEM leukemia 88.3% | MOLT-4 leukemia 86.7%
active: SN12C renal 8.23% | UO-31 renal -33% | ACHN renal -60% | A498 renal -43%

OC1CCC(Cn2c(C(F)(F)F)cc3c(Cl)ncnc32)CC1 (stereo not drawn)
inactive: EKVX NSCLC 65.7% | SN12C renal 18.5% | CAKI-1 renal 53.1% | A498 renal 119%
active: SK-MEL-2 melanoma -89.4% | UO-31 renal -80.2% | ACHN renal -86.5% | CCRF-CEM leukemia -7.23% | MOLT-4 leukemia -43.5%

O=C(c1ccc(Cl)cc1)C1[C@H](c2ccccc2Cl)[C@@H](c2ccccc2)NC12C(=O)Nc1ccccc12 (stereo partly drawn)
active: SK-MEL-2 melanoma -85.3% | EKVX NSCLC 1.03% | SN12C renal -89.1% | UO-31 renal 3.34% | ACHN renal 1.1% | CAKI-1 renal 3.65% | A498 renal -29% | CCRF-CEM leukemia 4.66% | MOLT-4 leukemia -32.1%

COc1ccc(NC2=C(I)C(=O)C(C)=C(C)C2=O)cc1
inactive: SK-MEL-2 melanoma 56.9% | EKVX NSCLC 25% | SN12C renal 17% | UO-31 renal 46.1% | ACHN renal 30.4% | CAKI-1 renal 29.1% | A498 renal 113%
active: CCRF-CEM leukemia -11.1% | MOLT-4 leukemia -6.32%

COc1c(B(O)O)cc(F)cc1-c1nc2ccc3[nH]ncc3c2c2c1COCC2
inactive: SK-MEL-2 melanoma 93.9% | EKVX NSCLC 75.3% | SN12C renal 50.3% | UO-31 renal 55% | ACHN renal 36.4% | A498 renal 106% | CCRF-CEM leukemia 19.1% | MOLT-4 leukemia 53.1%
active: CAKI-1 renal -12.1%

Cn1cc(-c2cc(N)n3nc(-c4c[nH]c5ccccc45)cc3n2)c2cc(F)ccc21
inactive: SK-MEL-2 melanoma 51.6% | EKVX NSCLC 60.2% | SN12C renal 47.1% | UO-31 renal 59.7% | ACHN renal 31.7% | CAKI-1 renal 77.5% | A498 renal 99% | MOLT-4 leukemia 25.7%
active: CCRF-CEM leukemia -0.0318%

N/C(=N\c1nc2ccc([N+](=O)[O-])cc2s1)NC(=O)Nc1ccccc1Cl
inactive: SK-MEL-2 melanoma 88.1% | EKVX NSCLC 58.4% | SN12C renal 25.5% | CAKI-1 renal 43.1% | CCRF-CEM leukemia 74.9% | MOLT-4 leukemia 83.5%
active: UO-31 renal -32.1% | ACHN renal -41.4% | A498 renal -5.78%

COc1ccc(NC(=O)Cn2c(/C=C/c3ccc([N+](=O)[O-])cc3)nc3ccccc3c2=O)cc1
inactive: SK-MEL-2 melanoma 78.9% | EKVX NSCLC 74.4% | SN12C renal 62.3% | UO-31 renal 22.9% | ACHN renal 51.9% | CAKI-1 renal 63.2% | A498 renal 85.8% | CCRF-CEM leukemia 103% | MOLT-4 leukemia 114%

O=S(=O)(c1nc(-c2ccc(Br)cc2)oc1-c1ccc(Cl)cc1)N1CCCC(O)C1 (stereo not drawn)
inactive: SK-MEL-2 melanoma 65.2% | EKVX NSCLC 50% | UO-31 renal 37.4% | ACHN renal 53.8% | CAKI-1 renal 71.1% | A498 renal 83.3% | CCRF-CEM leukemia 48.1%
active: SN12C renal -59.5% | MOLT-4 leukemia 6.98%

FC(F)(F)c1cc2c(Cl)ncnc2n1CCN1CCOCC1
inactive: SK-MEL-2 melanoma 47.7% | EKVX NSCLC 92.8% | SN12C renal 75.6% | CAKI-1 renal 75% | A498 renal 116% | CCRF-CEM leukemia 36.6% | MOLT-4 leukemia 20.2%
active: UO-31 renal -92.7% | ACHN renal -45.4%

CCOC(=O)/C(F)=C/C1CC1CCc1ccc(OCC)cc1 (stereo not drawn)
inactive: SK-MEL-2 melanoma 102% | EKVX NSCLC 47.7% | SN12C renal 44.9% | UO-31 renal 73.8% | TK-10 renal 98.2% | ACHN renal 75.1% | CAKI-1 renal 86.1% | A498 renal 102% | CCRF-CEM leukemia 106% | MOLT-4 leukemia 98.4%

CCOC(=O)/C(F)=C/C1CC1C1CCN(C(=O)OC(C)(C)C)CC1 (stereo not drawn)
inactive: SK-MEL-2 melanoma 110% | EKVX NSCLC 74.4% | SN12C renal 62.6% | UO-31 renal 81.6% | ACHN renal 97.4% | CAKI-1 renal 93.7% | A498 renal 127% | CCRF-CEM leukemia 104% | MOLT-4 leukemia 106%

FC(F)(F)c1cc2c(Cl)ncnc2n1CCC1CCOCC1
active: SK-MEL-2 melanoma -91.2% | UO-31 renal -92.9% | ACHN renal -44.2% | CCRF-CEM leukemia -14.5% | MOLT-4 leukemia -38.4%
inactive: EKVX NSCLC 77% | SN12C renal 40.7% | CAKI-1 renal 80.3% | A498 renal 97.8%

Nc1nnc(CS(=O)(=O)c2ccccc2)s1
inactive: SK-MEL-2 melanoma 113% | SN12C renal 106% | UO-31 renal 77.1% | TK-10 renal 98.7% | ACHN renal 104% | CAKI-1 renal 88.8% | A498 renal 137% | CCRF-CEM leukemia 102% | MOLT-4 leukemia 103%

CN(C)c1nc(NCCNS(=O)(=O)c2ccc(C3=Nc4c(N)nc(N)nc4NC(c4ccc(Cl)cc4)C3)cc2)nc(N2CCOCC2)n1 (stereo not drawn)
inactive: SK-MEL-2 melanoma 98.5% | SN12C renal 37% | UO-31 renal 59.9% | TK-10 renal 86.8% | ACHN renal 69.2% | CAKI-1 renal 41.7% | A498 renal 108% | CCRF-CEM leukemia 17.3% | MOLT-4 leukemia 13.9%

CN(CCSSCCN1CCOCC1)C(=O)Oc1cc2c(c3ccccc13)[C@H](CCl)CN2C(=O)c1cc2cc(OCCCN3CCC3)ccc2[nH]1
active: SK-MEL-2 melanoma -84.3% | SN12C renal -9.12% | UO-31 renal -16.7% | TK-10 renal -10.3% | ACHN renal -66.8% | CAKI-1 renal -48.1% | A498 renal -14.5% | CCRF-CEM leukemia -41.3% | MOLT-4 leukemia -39.8%

Nc1ccc(-c2ccc3ncnc(N4CCc5cc(F)c(Cl)cc54)c3c2)cn1
active: UO-31 renal 3.05% | TK-10 renal -7.15% | ACHN renal 8.96% | CAKI-1 renal 5.25% | A498 renal -13.2% | MOLT-4 leukemia 1.81%
inactive: SK-MEL-2 melanoma 29% | SN12C renal 19.2% | CCRF-CEM leukemia 10.6%

Cc1ccc(C2CC(c3ccc(NC(=S)Nc4ccccc4)cc3)=NN2c2ccc(S(N)(=O)=O)cc2)cc1 (stereo not drawn)
inactive: SK-MEL-2 melanoma 13.4% | SN12C renal 28.3% | TK-10 renal 21.6% | A498 renal 76.4% | CCRF-CEM leukemia 14.5% | MOLT-4 leukemia 25.8%
active: UO-31 renal 3.53% | ACHN renal -33.2% | CAKI-1 renal -10.6%

N#Cc1c(NC(=O)N2CCOCC2)n(-c2ccc(OC(F)(F)F)cc2)c2cc(F)ccc12
inactive: SK-MEL-2 melanoma 94% | SN12C renal 93.5% | UO-31 renal 104% | TK-10 renal 113% | ACHN renal 93.2% | CAKI-1 renal 88.9% | A498 renal 177% | CCRF-CEM leukemia 85.5% | MOLT-4 leukemia 68.7%

NC(=Nc1ccc(OCCCCCCCCn2cnnn2)cc1)c1ccccc1
inactive: SK-MEL-2 melanoma 21% | SN12C renal 27% | UO-31 renal 41.6% | TK-10 renal 64.8% | ACHN renal 32.3% | CAKI-1 renal 35.2% | A498 renal 114% | CCRF-CEM leukemia 19.6% | MOLT-4 leukemia 20.9%

C#CCN(C)CCCOc1ccc(N(CC)C(=O)c2cc(C(C)C)c(O)cc2O)cc1Cl
inactive: TK-10 renal 11.1% | ACHN renal 11.6% | A498 renal 21.6%
active: SK-MEL-2 melanoma -57.9% | SN12C renal -52.1% | UO-31 renal 8.11% | CAKI-1 renal 9.89% | CCRF-CEM leukemia 7.35% | MOLT-4 leukemia -33.6%

CC(C)(C)c1ccc(OCc2nc3ccccc3n2-c2cccc(N)c2)cc1
inactive: SK-MEL-2 melanoma 62.8% and 109% | SN12C renal 79.2% and 106% | UO-31 renal 43.4% and 83.6% | TK-10 renal 93.3% and 111% | ACHN renal 70.2% and 112% | CAKI-1 renal 44.4% and 95.6% | A498 renal 142% and 126% | CCRF-CEM leukemia 46% and 96.1% | MOLT-4 leukemia 25.4% and 90.9%

CCC(=O)c1cc(C(=O)OC)c2ccc3c4ccccc4ccc3n12
active: ACHN renal 0.659%
inactive: SK-MEL-2 melanoma 105% | SN12C renal 57.9% | UO-31 renal 52.9% | TK-10 renal 63.9% | CAKI-1 renal 42.7% | A498 renal 136% | CCRF-CEM leukemia 97.8% | MOLT-4 leukemia 94.8%
